The record followed here is PubChem BioAssay (NCATS).

A short description of assay [1]: qHTS profiling for inhibitors of Plasmodium falciparum (3D7) proliferation (AID 743322).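 Note: infected erythrocytes exposed to compound for 72 h before lysis; 100% = DMSO vehicle wells and 0% = 0.29 µM artemisinin.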 As to conditions: P. falciparum 3D7 proliferation; at 28.7 µM (top of the series). Put shortly:
(§1)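 Parasite DNA was quantified by SYBR Green I fluorescence (ex 485, em 535 nm) after overnight lysis in saponin/Triton buffer at room temperature. Cultures at 0.3% parasitemia and 2.5% hematocrit were first exposed to compound for 72 h at 37 C; signals were normalised to artemisinin (0.29 uM) and vehicle wells.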
On the technique in general: Quantitative high-throughput screening tests each substance at several concentrations.

Assay [2] can be described thus: qHTS profiling for inhibitors of Plasmodium falciparum (DD2) proliferation (AID 743323). As to conditions: lower = more inhibition; at 28.7 µM (top of the series). In a few lines: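 Parasite DNA quantified by SYBR Green fluorescence (ex 485, em 535 nm) after saponin/Triton lysis and overnight dark incubation. Cultures: 0.3% parasitemia, 2.5% hematocrit, 72 h, 37 C; data scaled between DMSO and 0.29 uM artemisinin.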

Assay [3] in a line: qHTS profiling for inhibitors of Plasmodium falciparum (HB3) proliferation (AID 743324; active = well fitted curve in the direction sought with a large enough effect; an effect the other way counts as inactive or inconclusive;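 note: 100% = DMSO vehicle wells and 0% = artemisinin-treated control wells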). Particulars: Plasmodium falciparum HB3 blood-stage proliferation; at 28.7 µM (top of the series). In a few lines:
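SYBR Green fluorescence (485 ex/535 em) of lysed cultures, incubated overnight at room temperature in the dark, quantifies parasite DNA. Infected erythrocytes at 0.3% parasitemia and 2.5% hematocrit were exposed 72 h; values normalized to DMSO and 0.29 uM artemisinin controls.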

A short description of assay [4]: qHTS profiling of the MIPE4 collection as inhibitors of Plasmodium falciparum (3D7) proliferation (AID 743344).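 Note: scaled between DMSO vehicle wells and 0.29 µM artemisinin as full inhibition.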 As to conditions: P. falciparum 3D7 in erythrocytes, SYBR Green DNA fluorescence, 72 h; at 28.5 µM (top of the series) unless noted. Put shortly:
as §1

Assay [5] in a line: qHTS profiling of the MIPE4 collection as inhibitors of Plasmodium falciparum (DD2) proliferation (AID 743345). As to conditions: P. falciparum Dd2 in erythrocytes, SYBR Green DNA, 72 h; at 28.5 µM (top of the series) unless noted. Put shortly: as §1
Assay [6] in a line: qHTS profiling of the MIPE4 collection as inhibitors of Plasmodium falciparum (HB3) proliferation (AID 743347).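 Note: plate controls were DMSO vehicle wells for no effect and artemisinin wells for full effect.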 As to conditions: P. falciparum HB3 in erythrocytes, SYBR Green DNA, 72 h; at 28.5 µM (top of the series) unless noted. In a few lines: as §1
A short description of assay [7]: High-throughput drug toxicity screening in the BPDCN cell line Gen2.2 (AID 1224824).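 Note: cells exposed to compounds for 48 h before reading.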 As to conditions: Gen2.2 BPDCN cells; at 45.8 µM (top of the series) unless noted. In a few lines:
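Seed 500 exponentially growing Gen2.2 cells/well; add compounds by pin tool; incubate 48 h, 37 °C, 5% CO2; add CellTiter-Glo, 15 min RT; read luminescence. % activity vs DMSO (100%) and bortezomib (0%).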

Assay [8] can be described thus: High-throughput drug toxicity screening in the BPDCN cell line Cal-1 (AID 1224825). Particulars: Cal-1 BPDCN cell viability, qHTS; at 45.8 µM (top of the series) unless noted. In a few lines:
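CellTiter-Glo luminescence after 48 h compound exposure; percent activity scaled with DMSO as 100% and bortezomib (9.2 uM final) as 0%. Cal-1 cells seeded at 500/well in RPMI, 10% FBS, no phenol red.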

Assay [9] is described as follows: qHTS assay for measurement of the activity of small molecule inhibitors on Zika virus induced Caspase-3 activity in human iPSC derived neural progenitor cells (hNPCs) (AID 1224857; active = well fitted curve in the direction sought with a large enough effect; an effect the other way counts as inactive or inconclusive; note: nearly all actives have a fitted effect of over 65% in size; note: potency is the fitted concentration of half-maximal effect). In a few lines: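 Zika virus (2 FFU/cell) infection of human iPSC-derived NPCs, 6 h, following 1 h compound preincubation. Read-out: Caspase-Glo 3/7 luminescence.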
Assay [10] can be described thus: qHTS Screen of the MIPE 4.0 Collection Against Ewings Sarcoma (TC32) (AID 1259256; active = well fitted curve in the direction sought with a large enough effect; an effect the other way counts as inactive or inconclusive; note: nearly all actives have a fitted effect of over 45% in size; note: potency is the fitted concentration of half-maximal effect). Put shortly:
(§2)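 Log-phase cells in RPMI with 5% FBS attached for 4 h, then received compounds as a titration for 48 h at 37C, 5% CO2. Viability was read by CellTiter-Glo luminescence and normalized to DMSO and no-cell wells.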

Assay [11] is described as follows: Identifying Small Molecule Inhibitors of Pancreatic Cancer Stem Cells (A2780, Spheroid) (AID 1259357; active = well fitted curve in the direction sought with a large enough effect; an effect the other way counts as inactive or inconclusive;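 note: spheroids pre-formed over 14 days in stem cell medium on hydrogel; potency is the fitted concentration of half-maximal effect; compound exposure lasted 48 h before the ATP luminescence read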). Particulars: Potency: A2780 spheroid viability. Put shortly:
(§3)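 Spheroids grown 14 days in stem cell media on hydrogel-coated nonadherent plates; 2D lines seeded directly. Compounds added after 4 h attachment, 48 h at 37C, 5% CO2; CellTiter-Glo luminescence normalized to DMSO (no inhibition) and no-cell wells (full inhibition).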

Assay [12] is described as follows: Identifying Small Molecule Inhibitors of Pancreatic Cancer Stem Cells (SN12C, Spheroid) (AID 1259360; active = well fitted curve in the direction sought with a large enough effect; an effect the other way counts as inactive or inconclusive; note: potency is the fitted concentration of half-maximal effect). As to conditions: Potency: SN12C spheroid viability. In a few lines:
as §3

The nature of assay [13]: qHTS Screen of the MIPE 4.0 Collection Against Ewings Sarcoma (TC71) (AID 1259253; active = well fitted curve in the direction sought with a large enough effect; an effect the other way counts as inactive or inconclusive; note: nearly all actives have a fitted effect of over 40% in size; note: potency is the fitted concentration of half-maximal effect). In a few lines: as §2
Assay [14] can be described thus: qHTS Screen of the MIPE 4.0 Collection Against Ewings Sarcoma (EW8) (AID 1259255; active = well fitted curve in the direction sought with a large enough effect; an effect the other way counts as inactive or inconclusive; note: nearly all actives have a fitted effect of over 35% in size; note: potency is the fitted concentration of half-maximal effect;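 for viability: 100% = DMSO-treated cells and 0% = medium-only wells without cells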). Put shortly:
as §2

A short description of assay [15]: qHTS profiling of the MIPE4 collection as inhibitors of Plasmodium falciparum (DD2) proliferation (Rep 2) (AID 743346). As to conditions: P. falciparum Dd2 in erythrocytes, SYBR Green DNA, 72 h; at 28.5 µM (top of the series) unless noted. In a few lines:
as §1

Assay [16] in a line: qHTS Screen of the MIPE 4.0 Collection Against Ewings Sarcoma (RDES) (AID 1259252; active = well fitted curve in the direction sought with a large enough effect; an effect the other way counts as inactive or inconclusive; note: nearly all actives have a fitted effect of over 35% in size; note: potency is the fitted concentration of half-maximal effect). Put shortly: as §2

Inconclusive results are not listed. The source made the active and inactive calls. Unless noted, the rule behind the calls is not given here.

`CCOC(CN1C(=O)[C@](CC(=O)Nc2ccc(C)cc2)(NC(=O)Nc2ccc(C)cc2)c2ccccc21)OCC` gave a remaining parasite growth % (stronger effect = lower value) in [1] of 4.05%. This molecule had an activity, percent of control in [2] of 23.7%. The molecule also registered a remaining proliferation (% of control), lower = more inhibition in assay [3] of 10.1%. The molecule also had a parasite growth, % of DMSO control in [4] of 14%. This molecule also gave a parasite growth remaining, % of DMSO control (lower = more inhibition) in [5] of 38.2%. This molecule gave a growth, % of control in [6] of 15.7%. The cell viability, % of control (lower = more cytotoxic) in assay [7] came to 45.2%. The viability (% of control) in [8] worked out at 46.4%. Further, the Potency entry in assay [9] and in [10] was “inactive” each time. The Potency in assay [11] is 0.0059 µM (active); in [12] it was 18.7 µM (active).
Take `O=C1C[C@@H](c2ccc(O)cc2)Oc2cc(O)cc(O)c21`: in [4], the parasite growth, % of DMSO control is 20%. The same molecule showed a growth, % of control in assay [6] of 5.63%. Besides, in [7], the cell viability, % of control (lower = more cytotoxic) was determined as 70.3%. Also, in assay [8], the viability (% of control) was 103%. Moreover, the Potency in [9] was 18.7 µM (active); in [14] it was 13.2 µM (active). The Potency result in assay [13] and in [10] was “inactive” throughout.
In turn, `O=c1cc(N2CCOCC2)oc2c(-c3cccc4c3sc3ccccc34)cccc12` came in with a remaining parasite growth % (stronger effect = lower value) in [1] of 3.79%. In assay [2], this molecule came in with an activity, percent of control of 10.6%. For the same molecule, the remaining proliferation (% of control), lower = more inhibition in [3] came to 5.89%. Besides, the parasite growth, % of DMSO control in assay [4] was 11.6%. The molecule also displayed a parasite growth remaining, % of DMSO control (lower = more inhibition) in assay [5] of 28.4%. The molecule also registered a growth, % of control in assay [6] of 7.93%. Moreover, the cell viability, % of control (lower = more cytotoxic) in assay [7] came out at 2.51%. Besides, the viability (% of control) in [8] came out at 3.76%. In addition, the Potency result in [9] was “inactive”. Moreover, the Potency in [13] was 10.5 µM (active); in [11], 26.4 µM (active).
In [4], `CC(=NNC(=S)N1CCC1)c1ccccn1` yielded a parasite growth, % of DMSO control of 5.99%. The parasite growth remaining, % of DMSO control (lower = more inhibition) in assay [5] turned out to be 5.88%. The molecule also returned a growth, % of control in [6] of 6.19%. The cell viability, % of control (lower = more cytotoxic) in assay [7] was found to be 91.1%. Moreover, the viability (% of control) in assay [8] is 9.75%. Also, the Potency is 16.6 µM (active) in [9] and 0.0053 µM (active) in assay [13].
Turning to `N[C@@]1(C(=O)O)CS(=O)(=O)[C@H]2[C@H](C(=O)O)[C@H]21`, the parasite growth, % of DMSO control in assay [4] was 57.1%. This molecule came in with a parasite growth remaining, % of DMSO control (lower = more inhibition) in assay [5] of 88.4%. In assay [15], the parasite growth, % of control (lower = inhibition) stood at 112%. The growth, % of control in assay [6] came to 59.7%. The cell viability, % of control (lower = more cytotoxic) in assay [7] was determined as 78.4%. Besides, the viability (% of control) in assay [8] came to 76%. Moreover, the Potency result in [9] was “inactive”. The Potency in [10] was 18.7 µM (active).
Take `COc1ccc(-c2coc3cc(O)ccc3c2=O)cc1`: the parasite growth, % of DMSO control in assay [4] turned out to be 65.1%. In [5], this molecule gave a parasite growth remaining, % of DMSO control (lower = more inhibition) of 8.21%. In addition, the parasite growth, % of control (lower = inhibition) in [15] turned out to be 96.3%. In assay [6], this molecule displayed a growth, % of control of 92.8%. The cell viability, % of control (lower = more cytotoxic) in assay [7] was determined as 191%. Moreover, in assay [8], the viability (% of control) came to 109%. Moreover, in assay [9], the Potency was 18.7 µM (active). Moreover, the Potency entry in assay [16], in assay [13], in assay [14] and in assay [10] was “inactive” in each case.
Turning to `O=C(OCC#CCSc1nnc(-c2cccc3ccccc23)o1)c1cc2ccccc2s1`, the parasite growth, % of DMSO control in [4] worked out at 49.1%. In assay [5], this molecule displayed a parasite growth remaining, % of DMSO control (lower = more inhibition) of 83%. Moreover, the parasite growth, % of control (lower = inhibition) in assay [15] came to 64.2%. The same molecule came in with a growth, % of control in assay [6] of 44.7%. In addition, the cell viability, % of control (lower = more cytotoxic) in assay [7] worked out at 91.8%. The viability (% of control) in assay [8] came out at 118%. Moreover, the Potency entry in [9] and in [14] was “inactive” throughout.
With `Cc1ccn(-c2ccc(-c3ncco3)cc2)c(=O)c1-c1ccc2nc(N)ncc2c1`, the parasite growth, % of DMSO control in assay [4] turned out to be 21.1%. Further, the parasite growth remaining, % of DMSO control (lower = more inhibition) in [5] is 78.6%. The growth, % of control in assay [6] came out at 72.3%. In [7], the cell viability, % of control (lower = more cytotoxic) came out at 316%. The viability (% of control) in [8] came to 62.2%. In addition, the Potency entry in assay [9] was “inactive”. For the same molecule, the values for the Potency in [13] and in assay [10] were 16.6 µM (active) and 3.72 µM (active), respectively.
In turn, `NC(=O)c1cccc2[nH]c(-c3ccc([C@H]4CCCN4)cc3F)nc12` registered a parasite growth, % of DMSO control in assay [4] of 5.38%. In [5], this molecule showed a parasite growth remaining, % of DMSO control (lower = more inhibition) of 43.5%. Moreover, the parasite growth, % of control (lower = inhibition) in assay [15] worked out at 8.83%. Also, the cell viability, % of control (lower = more cytotoxic) in assay [7] is 104%. Besides, the viability (% of control) in [8] was 19.9%. The Potency in assay [9] is 18.7 µM (active); in assay [16], 7.43 µM (active); in [13], 14.8 µM (active); in [14], 18.7 µM (active); in assay [10] it was 11.8 µM (active).
